Some test systems named below: HT29 colon; SNB-75 CNS; SNB-19 CNS; PC-3 prostate; SK-MEL-5 melanoma; UACC-62 melanoma; SK-MEL-28 melanoma; SK-MEL-2 melanoma; LOX IMVI melanoma; U251 CNS.
Test in all cases: NCI-60 one-dose screen, 48 h (100 = growth as untreated, 0 = no growth, -100 = all killed)
Holding throughout (conditions): 10 µM unless noted

This is part of a sample that, as a whole, favours compounds with a hit. Of some 83,000 tested, about 20% had one in any assay.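 Interpretation: 100, growth as untreated; towards 0, rising growth inhibition; 0, no net growth; 0 to -100, cell death. Compounds scoring below 10 were considered active.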 Values without a mark were called inactive. Calls of active or inactive are those of the source.

For the compound `CC(=O)c1ccc2c3c(n(C)c2c1)CCCC3`, the growth with HT29 colon is 92.6%; with SNB-75 CNS, 92.1%; in the test with SNB-19 CNS it was 99.6%; with PC-3 prostate it was 100%; with SK-MEL-5 melanoma, 102%; with UACC-62 melanoma, 96.5%. Moreover, the growth is 96.5% with SK-MEL-28 melanoma and 104% with SK-MEL-2 melanoma.

`CCN1C[C@@H](C)n2c(c(O)c3c(=O)n(Cc4ccc(F)c(Cl)c4)nc(C(=O)NC)c32)C1=O`: the growth was 106% in the test with HT29 colon; 20.2% in the test with SNB-75 CNS; 12% with SNB-19 CNS; 69.4% in the test with PC-3 prostate; 15.1% in the test with SK-MEL-5 melanoma; -4.84% (active) with UACC-62 melanoma. The growth in the test on SK-MEL-28 melanoma was 28.9%.

For the compound `COc1ccc(Cn2c(NCCCN(C)C)nc(=O)n(Cc3ccc(F)cc3)c2=O)cc1`, the growth in the test on HT29 colon is 95.9%; in the test on SNB-75 CNS, 81.4%; in the test with SNB-19 CNS it was 104%; with PC-3 prostate, 80.3%; with SK-MEL-5 melanoma, 97.8%; in the test with UACC-62 melanoma it was 97%. The growth in the test with SK-MEL-28 melanoma is 100%.

With `Cn1cnc([N+](=O)[O-])c1S(=O)(=O)Oc1ccc(Cl)cc1`, the growth with HT29 colon was -36.9% (active); with SNB-75 CNS it was 103%; with SNB-19 CNS, 102%; in the test with PC-3 prostate, 90.8%; in the test with SK-MEL-5 melanoma it was 95.4%; in the test on UACC-62 melanoma, 78.7%. Also, the growth in the test on LOX IMVI melanoma is 45.2%; with SK-MEL-28 melanoma it was 97.4%; in the test with SK-MEL-2 melanoma, 90.6%.

As to `COc1ccc(-c2nn(-c3cccc(Cl)c3)cc2C2CC(c3ccccc3)=NN2C(C)=O)cc1` (stereo not drawn), the growth with HT29 colon was 62.7%; in the test on SNB-75 CNS it was -3.45% (active); in the test on SNB-19 CNS it was 72.9%; with PC-3 prostate it was 69%; with SK-MEL-5 melanoma, 77.2%; in the test on UACC-62 melanoma, 83.5%. The results for the growth in the test on LOX IMVI melanoma, in the test with SK-MEL-28 melanoma and with SK-MEL-2 melanoma were 76.7%, 69.9% and -2.7% (active), respectively.

Turning to `CCCCC(C#N)C(N)=O` (stereo not drawn), the growth in the test on HT29 colon was 101%; with SNB-75 CNS, 95.6%; with SNB-19 CNS it was 107%; in the test with PC-3 prostate, 88.2%; in the test on SK-MEL-5 melanoma, 107%; in the test with LOX IMVI melanoma, 98.4%. The figures for the growth with SK-MEL-28 melanoma and in the test on SK-MEL-2 melanoma were 107% and 101%, respectively.

Regarding `CN(C)c1cccc2c(S(=O)(=O)N[C@H]3CC[C@H]4[C@@H]5CCc6cc(O)ccc6[C@H]5CC[C@]34C)cccc12`, the growth in the test on HT29 colon was 2.71% (active); in the test on SNB-75 CNS it was 40.4%; with SNB-19 CNS, 62.5%; with PC-3 prostate, 16.1%; in the test with SK-MEL-5 melanoma, 41.5%; with UACC-62 melanoma it was 49.9%. Besides, the growth in the test on SK-MEL-28 melanoma is 54.7%.

Regarding `Cc1cccc(Cl)c1NC(=O)c1ccc2nc(NC(=O)NC3CC(C)(C)NC(C)(C)C3)sc2c1`, the growth in the test on HT29 colon was 59.3%; in the test with SNB-75 CNS it was -18.9% (active); in the test on SNB-19 CNS, 93.6%; in the test with PC-3 prostate it was 66.3%; with SK-MEL-5 melanoma it was 91.7%; with UACC-62 melanoma, 107%. Besides, the growth with LOX IMVI melanoma was 63.9%; in the test on SK-MEL-28 melanoma, 116%; with SK-MEL-2 melanoma it was 121%.

For `Cc1ccccc1NC(=O)c1cc2ccccc2cc1O`, the growth was 111% in the test on HT29 colon; 76.8% in the test with SNB-75 CNS; 61.9% with SNB-19 CNS; 25.9% with U251 CNS; 17.8% in the test on SK-MEL-5 melanoma; 38.6% in the test with SK-MEL-28 melanoma. Moreover, the growth in the test with SK-MEL-2 melanoma was 33%.

`COc1ccc(-c2oc3cc(O)c(OC)c(O)c3c(=O)c2OC)cc1O`: the growth was 46.2% in the test with HT29 colon; 16.4% in the test on SNB-75 CNS; 30.9% in the test on SNB-19 CNS; 15.5% in the test on PC-3 prostate; 8.22% (active) in the test on SK-MEL-5 melanoma; 36% with UACC-62 melanoma. The growth in the test on LOX IMVI melanoma is 15.8%; in the test with SK-MEL-28 melanoma, 60.6%; in the test on SK-MEL-2 melanoma it was 45.6%.

As to `C[C@]12CC[C@@H]3c4ccc(O)c([N+](=O)[O-])c4CC[C@H]3[C@@H]1CC[C@@H]2NS(=O)(=O)c1cccc(Br)c1`, the growth in the test with HT29 colon was 68.1%; with SNB-75 CNS it was 47.2%; in the test with SNB-19 CNS, 50.6%; with PC-3 prostate, 15.9%; in the test with SK-MEL-5 melanoma, 25.6%; in the test on UACC-62 melanoma, 35.4%. Also, in the test with SK-MEL-28 melanoma, the growth is 49.6%.

Take `O=C(CCc1nnc2sc(Cc3ccccc3Cl)nn12)c1nc2ccccc2[nH]1`: the growth is 99.4% in the test on HT29 colon; 78.7% in the test with SNB-75 CNS; 96.2% with SNB-19 CNS; 85.5% with PC-3 prostate; 91.8% in the test with SK-MEL-5 melanoma; 83.9% with UACC-62 melanoma. For the same compound, the results for the growth in the test on LOX IMVI melanoma, in the test with SK-MEL-28 melanoma and in the test with SK-MEL-2 melanoma were 87.9%, 110% and 93%, respectively.

For `ClC1=C(Cl)C(Cl)=C(Cl)C1=Cc1ccc(Cl)cc1`, the growth in the test on HT29 colon is -30.1% (active); in the test with SNB-75 CNS, 97.5%; in the test with SNB-19 CNS, 76.4%; with PC-3 prostate it was -36.1% (active); with SK-MEL-5 melanoma it was 100%; in the test on LOX IMVI melanoma, -85.5% (active). For the same compound, the growth was 116% with SK-MEL-28 melanoma and 99.7% with SK-MEL-2 melanoma.

`O=C(C(Br)Br)C(Br)C(Br)c1ccccc1` (stereo not drawn): the growth is -5.3% (active) in the test on HT29 colon; 115% in the test on SNB-75 CNS; 112% in the test on SNB-19 CNS; 101% in the test with PC-3 prostate; 99.3% in the test with SK-MEL-5 melanoma; 95.2% with UACC-62 melanoma. Moreover, the growth in the test with LOX IMVI melanoma is 53.3%; in the test with SK-MEL-28 melanoma, 106%; in the test on SK-MEL-2 melanoma, 117%.

For the origin of these results see PubChem BioAssay (NCI).
